# PubChem BioAssay (NCI)
# Several values for one entry are separate records, joined by “and”; a condition that tells them apart may be missing. Identical values can stand only once. Compounds without any hit were thinned out: in the full panel of roughly 83,000, 20% have a hit.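 In brief: 96-well plates, 48 h treatment, single concentration, percent growth endpoint.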 A number with no mark means an inactive call. Activity calls are given as the source filed them. The calls were made as follows: active = growth percent below 10; inactive = the rest.
# System: IGROV1 ovarian
# Experiment: NCI-60 one-dose screen, 48 h (100 = growth as untreated, 0 = no growth, -100 = all killed)
# Conditions: 10 µM unless noted
row,SMILES,growth
1,O=[N+]([O-])c1ccc2c(N=Nc3ccc4ccccc4c3O)c(O)cc(S(=O)(=O)O)c2c1,61.7%
2,O=C(Nc1cccc(Br)c1)Oc1ccc(Cl)c2cccnc12,13.6% [100 µM]
3,Oc1c(Cl)cc(Cl)c2cccnc12,52.9%
4,COC(=O)[C@@]12OC[C@]34[C@H]([C@@H](O)[C@@H]1O)[C@@]1(C)[C@H](O)C(=O)C=C(C)[C@@H]1C[C@H]3OC(=O)C(OC(C)=O)[C@@H]24 (some centres undefined),-58% (active)
5,CNC(=O)N/N=C/c1ccc([N+](=O)[O-])o1,98.1%
6,O=C1C2=C(Nc3cc([N+](=O)[O-])ccc3N2)OC1c1c2ccccc2cc2ccccc12 (centres undefined),52.3%
7,COc1cc(/C=C(/C)C[N+](=O)[O-])ccc1O,44.1%
8,O=C(O)c1ccc2c3c(ncnc13)-c1ccccc1C2=O,83.4%
9,Cc1ccc2nc(C[n+]3ccc4ccccc4c3)ccc2c1,59.7%
10,C=C(Cl)C(=NC(C)(C)C)Nc1ccccc1C,119%
11,O=C1OCc2cccc3cccc1c23,102%
12,NC(N)=N/N=C/c1ccc([N+](=O)[O-])o1,98%
13,N#CSCc1c(Cl)cccc1Cl,11.5%
14,CC(=O)ON=C1C=CC(=C(C#N)c2ccccc2)C=C1,2.9% (active)
15,CCCCCCCCCCCCCCCCCCOP(=O)([O-])OC1CC[N+](C)(C)CC1,-61.7% (active)
16,C[n+]1c(/C=C/c2ccc([N+](=O)[O-])cc2)ccc2ccccc21,104%
17,c1ccc2c(c1)Nc1cc3ccccc3cc1N2,50.6%
18,CCOC(=O)/C(=C\c1ccc(-c2ccccc2)cc1)C(C)=O,101%
19,O=C1c2ccccc2C(=O)c2sc(Nc3ccc(Cl)cc3)nc21,34.8%
20,COc1ccc2nc3cc(Cl)ccc3c(NCCNc3c4ccc(Cl)cc4nc4ccc(OC)cc34)c2c1,-78.9% (active)
21,CCOC(=O)/C=C/c1ccc([N+](=O)[O-])o1,77.5%
22,COC(=O)c1nc(=S)[nH]c(C(=O)OC)c1C(=O)c1ccc2ccccc2c1,98.5%
23,COc1cc(NS(C)(=O)=O)ccc1Nc1c2ccccc2nc2ccccc12,48.6% [2.5 µM]
24,S=C(NCCNC(=S)[S][Sn]([c]1ccccc1)([c]1ccccc1)[c]1ccccc1)[S][Sn]([c]1ccccc1)([c]1ccccc1)[c]1ccccc1,-84.8% (active)
25,CN(C)C(=O)SC1=C(c2c(Cl)cccc2Cl)C(=O)c2ccccc21,119%
26,Cc1ccc2nc(-[n+]3cc4ccccc4cc3C)ccc2c1,46.4%
27,O=C(O)C1C2CC3C(OC(=O)C31)C2Br (centres undefined),103% and 114%

# Same assay, conditions: 100 µM
row,SMILES,growth
1,CN(C)C(=O)c1ccc(SC(=S)NCc2ccccc2)cc1,-28.3% (active)
2,COc1ccc(-c2cscc2N)cc1,58%
3,O=C(Nc1c(Cl)cccc1Cl)Oc1cccc2cccnc12,14.4%
4,O=C(Nc1cccc(Br)c1)Oc1cccc2cccnc12,6.09% (active)
5,O=C(O)c1c(Cl)c(Cl)c(Cl)c(Cl)c1-c1c2cc(I)c(=O)c(I)c-2oc2c(I)c(O)c(I)cc12,5.19% (active)

# System: OVCAR-3 ovarian
# Experiment: as above
# Conditions: 10 µM
row,SMILES,growth
1,CN(C)C(=O)c1ccc(SC(=S)NCc2ccccc2)cc1,121%
2,COc1ccc(-c2cscc2N)cc1,112%
3,O=C(Nc1c(Cl)cccc1Cl)Oc1cccc2cccnc12,14%
4,O=C(Nc1cccc(Br)c1)Oc1cccc2cccnc12,119%
5,O=C(O)c1c(Cl)c(Cl)c(Cl)c(Cl)c1-c1c2cc(I)c(=O)c(I)c-2oc2c(I)c(O)c(I)cc12,97.1% and 72% and 111%

# Same assay, conditions: 10 µM unless noted
row,SMILES,growth
1,O=[N+]([O-])c1ccc2c(N=Nc3ccc4ccccc4c3O)c(O)cc(S(=O)(=O)O)c2c1,41.4%
2,O=C(Nc1cccc(Br)c1)Oc1ccc(Cl)c2cccnc12,-48.7% [100 µM] (active)
3,Oc1c(Cl)cc(Cl)c2cccnc12,68% and 15.3%
4,COC(=O)[C@@]12OC[C@]34[C@H]([C@@H](O)[C@@H]1O)[C@@]1(C)[C@H](O)C(=O)C=C(C)[C@@H]1C[C@H]3OC(=O)C(OC(C)=O)[C@@H]24 (some centres undefined),-48.4% (active)
5,CNC(=O)N/N=C/c1ccc([N+](=O)[O-])o1,103%
6,O=C1C2=C(Nc3cc([N+](=O)[O-])ccc3N2)OC1c1c2ccccc2cc2ccccc12 (centres undefined),69.4%
7,COc1cc(/C=C(/C)C[N+](=O)[O-])ccc1O,85.4%
8,O=C(O)c1ccc2c3c(ncnc13)-c1ccccc1C2=O,83.4%
9,Cc1ccc2nc(C[n+]3ccc4ccccc4c3)ccc2c1,52.8%
10,C=C(Cl)C(=NC(C)(C)C)Nc1ccccc1C,65.9%
11,O=C1OCc2cccc3cccc1c23,110%
12,NC(N)=N/N=C/c1ccc([N+](=O)[O-])o1,83.1%
13,N#CSCc1c(Cl)cccc1Cl,4.78% (active)
14,CC(=O)ON=C1C=CC(=C(C#N)c2ccccc2)C=C1,-30.6% (active)
15,CCCCCCCCCCCCCCCCCCOP(=O)([O-])OC1CC[N+](C)(C)CC1,65.9% and 14%
16,C[n+]1c(/C=C/c2ccc([N+](=O)[O-])cc2)ccc2ccccc21,99.5%
17,c1ccc2c(c1)Nc1cc3ccccc3cc1N2,-3.74% (active)
18,CCOC(=O)/C(=C\c1ccc(-c2ccccc2)cc1)C(C)=O,98.2%
19,O=C1c2ccccc2C(=O)c2sc(Nc3ccc(Cl)cc3)nc21,-39.6% (active)
20,COc1ccc2nc3cc(Cl)ccc3c(NCCNc3c4ccc(Cl)cc4nc4ccc(OC)cc34)c2c1,-92.5% (active)
21,CCOC(=O)/C=C/c1ccc([N+](=O)[O-])o1,17.1%
22,COC(=O)c1nc(=S)[nH]c(C(=O)OC)c1C(=O)c1ccc2ccccc2c1,109%
23,COc1cc(NS(C)(=O)=O)ccc1Nc1c2ccccc2nc2ccccc12,58.7% [2.5 µM]
24,S=C(NCCNC(=S)[S][Sn]([c]1ccccc1)([c]1ccccc1)[c]1ccccc1)[S][Sn]([c]1ccccc1)([c]1ccccc1)[c]1ccccc1,-98.5% (active)
25,CN(C)C(=O)SC1=C(c2c(Cl)cccc2Cl)C(=O)c2ccccc21,-81.5% (active)
26,Cc1ccc2nc(-[n+]3cc4ccccc4cc3C)ccc2c1,44.6%
27,O=C(O)C1C2CC3C(OC(=O)C31)C2Br (centres undefined),110% and 106%
